Measured values as given in PubChem BioAssay (NCI).
Compounds without any hit were thinned out: in the full panel of roughly 83,000, 20% have a hit.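 Each cell line was grown in a 96-well plate and treated with one concentration of compound for 48 hours. Values below 10 were considered active.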 Unmarked numbers belong to inactive results. Calls of active or inactive are those of the source.

What follows are compounds tested on SK-MEL-5 melanoma (assay: NCI-60 one-dose screen, 48 h (100 = growth as untreated, 0 = no growth, -100 = all killed)). Details: 10 µM.

Row | Structure (SMILES) | growth
1 | Cc1ccc(C(=O)NCCCNc2nc(Nc3ccc(N4CCN(C)CC4)cc3)nc3ccsc23)cc1 | -15.2% (active)
2 | O=C(c1ccc(-n2c(=O)[nH]c3ccccc3c2=O)cc1)N1CCOCC1 | 107%
3 | O=S(=O)(c1ccc(Cl)cc1)c1nc(-c2ccccc2)oc1S(=O)(=O)c1ccc(Cl)cc1 | 91.9%
4 | Cc1ccc(C(C)C)cc1NC(=O)c1ccccc1N(C)C | 86.8%
5 | COc1ccc2[nH]c(O)c(N=NC(=O)COc3ccc(NC(=O)Nc4ccc(Cl)c(Cl)c4)cc3)c2c1 | -56.3% (active)
6 | COc1cccc(-c2nn(-c3ccccc3)cc2-c2ccnc(NCCCNC(=O)Nc3ccc(F)cc3)c2)c1 | -71% (active)
7 | CN1CCN(c2ccc(Nc3nc(NCCCNC(=O)c4ccc(F)cc4)c4sccc4n3)cc2)CC1 | 60.8%
8 | CC1(C)CC[C@]2(C(=O)Nc3ccccc3)CC[C@]3(C)C(=CC[C@@H]4[C@@]5(C)CC[C@H](N)C(C)(C)[C@@H]5CC[C@]43C)[C@H]2C1 | 94.5%
9 | C[C@H]1[C@H](C)CC[C@]2(COC(=O)CCC(=O)NCC#CCN3CCNCC3)CC[C@]3(C)C(=CC[C@@H]4[C@@]5(C)CCCNC(C)(C)[C@@H]5CC[C@]43C)[C@H]12 | 9.74% (active)
10 | O=C(Nc1ccncc1)c1ccc(-n2c(=O)[nH]c3ccccc3c2=O)cc1 | 90.8%
11 | Cc1ccc(C(C)C)cc1NC(=O)c1ccccc1O | -45.5% (active)
12 | CCCS(=O)(=O)c1oc(-c2ccc(F)cc2)nc1S(=O)(=O)c1ccc(F)cc1 | 41.8%
13 | CN(C)c1cccc2c(S(=O)(=O)Nc3cccc(-c4csc(NC(=O)CCCCCN5CCN(c6cc7c(cc6F)C(=O)N(C6CCC(=O)NC6=O)C7=O)CC5)n4)c3)cccc12 (configuration not stated) | 60.2%
14 | CC(=C(c1ccc(OCCN2CCCCC2)cc1)c1ccc(OCCN2CCCCC2)cc1)c1ccccc1 | -90.9% (active)
15 | CC[C@@]1(O)C(=O)OCc2c1cc1n(c2=O)Cc2c-1nc1cc(F)c(C)c3c1c2[C@@H](N)CC3 | -78.4% (active)
16 | O=C(Cn1cc(CSc2nnc3oc4ccccc4n23)nn1)Nc1cccc(Cl)c1 | 58.3%
17 | C=C(C)[C@@H]1CC[C@]2(C(=O)OC)CC[C@]3(C)[C@H](CC[C@@H]4[C@@]5(C)CC[C@H](N)C(C)(C)[C@@H]5CC[C@]43C)[C@@H]12 | -54.9% (active)
18 | COc1ccc(-c2nc(S(=O)(=O)c3ccc(C)cc3)c(S(C)(=O)=O)o2)cc1 | 10.1%
19 | CCN1CCN(c2ccc(NC(=O)Nc3ccc(-c4cc(C(=O)NC(C)C)c5ncccc5n4)cc3)cc2C(F)(F)F)CC1 | -100% (active)

Row | Structure (SMILES) | growth
20 | C=C[C@H]1[C@H](O[C@@H]2OC(CO)[C@@H](O)[C@H](O)C2OC(=O)c2c(O)cc(O)cc2-c2cccc(O)c2)OC=C2C(=O)OCC[C@H]21 (some centres not stated) | 100%
21 | COc1ccc(C(C)=C(c2ccc(OCCCN(C)C)cc2)c2ccc(OCCCN(C)C)cc2)cc1 | -98.5% (active)
22 | CC1(C)CC[C@]23CC[C@]4(C)[C@H](CC[C@@H]5[C@@]6(C)CC[C@H](N)C(C)(C)[C@@H]6CC[C@]54C)[C@H]2[C@H]1OC3=O | -100% (active)
23 | CCN1CCN(c2ccc(NC(=O)Nc3ccc(-c4cc(C(=O)NC)c5ncccc5n4)cc3)cc2C(F)(F)F)CC1 | -100% (active)
24 | COc1ccc2[nH]c(O)c(N=NC(=O)c3cc(-c4ccc(C)cc4)nc4ccccc34)c2c1 | 94.6%
25 | O=C(Cn1cc(CSc2nnc3oc4ccccc4n23)nn1)Nc1ccc(Br)cc1 | 92.4%
26 | CN1CCN(c2ccc(Nc3nc(N4CCN(S(=O)(=O)c5ccc(F)cc5)CC4)c4sccc4n3)cc2)CC1 | -100% (active)
27 | COc1ccccc1NCc1ccc(CO)n1-c1ccc(C)cc1 | 100%
28 | CC(=C(c1ccc(OCCCN(C)C)cc1)c1ccc(OCCCN(C)C)cc1)c1ccccc1 | -100% (active)
29 | CN1CCN(c2ccc(Nc3nc(NCCCNC(=O)c4ccccc4)c4sccc4n3)cc2)CC1 | 64.9%
30 | CCCCCc1ccc(S(=O)(=O)N(C(C)=O)c2cc(-c3csc(N(C)C(C)=O)n3)ccc2N2CCN(C)CC2)cc1 | -16% (active)
31 | C=C1CC[C@H](C(=C)C)[C@H]2C=C(C)C(=O)C3=C(C(=O)[C@@](C)(O)C3)[C@H]12 | -90.4% (active)
32 | CC(=O)Nc1nc(-c2ccc(N3CCN(C)CC3)c(NS(=O)(=O)c3cccc4c(N(C)C)cccc34)c2)cs1 | 12.5%
33 | CNC(=O)c1cccc(N2CCc3c2ccc(NC(=O)Nc2ccc(N4CCN(C)CC4)c(C(F)(F)F)c2)c3F)c1 | -100% (active)
34 | CN1CCN(c2ccc(Nc3nc(N4CCN(S(=O)(=O)c5ccc(Cl)cc5)CC4)c4sccc4n3)cc2)CC1 | -100% (active)
35 | CC1(C)CC[C@]2(C(=O)NCCCNCCCCNCCCN)CC[C@]3(C)C(=CC[C@@H]4[C@@]5(C)Cc6c([nH]c7ccccc67)C(C)(C)[C@@H]5CC[C@]43C)[C@H]2C1 | 81.5%
36 | C=CC(=O)Nc1nc(-c2cccc(NS(=O)(=O)c3cccc4c(N(C)C)cccc34)c2)cs1 | -87.7% (active)
37 | COC1CC(Cn2cc(COc3ccc4ccc(=O)oc4c3)nn2)C(OCc2ccccc2)C(OCc2ccccc2)C1OCc1ccccc1 (configuration not stated) | 83.2%
